In PubChem BioAssay (NCI) one finds growth data, which are given here for 13 compounds.

Compounds without any hit were thinned out: in the full panel of roughly 83,000, 20% have a hit.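 Interpretation: 100, growth as untreated; towards 0, rising growth inhibition; 0, no net growth; 0 to -100, cell death. Compounds scoring below 10 were considered active.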 A number with no mark means an inactive call. Activity calls are given as the source filed them.

Assay in all cases: NCI-60 one-dose screen, 48 h (100 = growth as untreated, 0 = no growth, -100 = all killed)
Holding throughout (conditions): 10 µM unless noted

Experiment [1] concerns DU-145 prostate.
The subject of experiment [2] is K-562 leukemia.
The subject of experiment [3] is MALME-3M melanoma.
Experiment [4] relates to MDA-MB-231 breast.
The subject of experiment [5] is RXF 393 renal.
The test system of experiment [6] is SF-268 CNS.
The subject of experiment [7] is SF-295 CNS.
The subject of experiment [8] is SF-539 CNS.
The test system of experiment [9] is UACC-257 melanoma.
Experiment [10] deals with M14 melanoma.

Regarding `Cc1ccc(CNc2c3ccccc3nc3cc(NC(=O)CCN4CCCC4)ccc23)cc1`, the growth in [1] is -67.9% (active); in [2] it was -30.3% (active); in [3], -94% (active); in experiment [4], -7.47% (active); in [5], 1.55% (active); in experiment [6] it was 15.1%. The growth is 36.7% in experiment [7], 16.7% in [8], 24.1% in experiment [9] and -88% (active) in [10].

For `CC(C)(C)c1cc(/C=N/NC(=O)c2ccccc2NC(=O)c2cccs2)c(O)c(C(C)(C)C)c1`, the growth in experiment [1] was 32.5%; in experiment [2], 13.1%; in [3], 49.6%; in experiment [4] it was 44.3%; in experiment [5] it was 64.6%; in experiment [6] it was 24.6%. Moreover, the growth in experiment [7] is 40%; in [8] it was 51.7%; in experiment [9] it was 38.6%; in experiment [10], 27.6%.

With `CCOC(=O)c1cc(C(=O)c2cc(OC)cc(OC)c2)n2ccc3ccccc3c12`, the growth in experiment [1] was 100%; in experiment [2] it was 98.7%; in experiment [3] it was 99.1%; in experiment [4] it was 80.1%; in [5] it was 61.5%; in experiment [6], 78.1%. Moreover, the growth is 94.9% in [7], 74.1% in [8], 93.4% in experiment [9] and 105% in experiment [10].

`Cn1c2ccccc2c2c3c(c4c5ccccc5n(C)c4c21)C(=O)OC3`: the growth was 104% in experiment [1]; 94.2% in experiment [2]; 109% in experiment [3]; 76.2% in experiment [4]; 101% in experiment [5]; 91.1% in [6]. The growth was 107% in experiment [7], 96.6% in experiment [8], 109% in experiment [9] and 103% in experiment [10].

Regarding `N/C(=N\C(N)=N\c1nc2ccccc2s1)c1ccnc(Br)c1`, the growth in [1] was 42.7%; in [2], 14%; in [3], 64.5%; in experiment [4], 51.7%; in experiment [5], 15.7%; in experiment [6], 50%. Moreover, the growth in [7] was 5.59% (active); in experiment [8], 8.41% (active); in experiment [9] it was 46.2%; in [10], 21.5%.

Regarding `NC(=NCCCOc1ccc(F)cc1)Nc1ccc(I)cc1`, the growth in experiment [1] is 63.1%; in experiment [2], 27.3%; in experiment [3], 74.6%; in [4], 51.9%; in experiment [5] it was 94%; in [6] it was 67.7%. Further, the growth in experiment [7] was 80.8%; in [8], 78.8%; in experiment [9], 55.8%; in [10], 59.6%.

For the compound `C=C1C(=O)O[C@H]2[C@H]1CC/C(CNC(=O)CCc1ccc(OC)cc1)=C\CC[C@@]1(C)O[C@@H]21`, the growth was 24.2% in experiment [1]; 19.4% in experiment [2]; 69.2% in experiment [3]; 65.8% in experiment [4]; 44.6% in experiment [5]; 79.5% in [6]. Also, the growth is 91.9% in experiment [7], 31.1% in [8], 53.1% in experiment [9] and 42.5% in experiment [10].

Consider `Oc1ccc(C(c2ccc(O)cc2)c2ccc(Br)cn2)cc1`, for which the growth in experiment [1] is 47.4%; in experiment [2], 73.5%; in experiment [3] it was 99.3%; in [4] it was 83%; in experiment [5], -22% (active); in experiment [6], 104%. Besides, the growth is -17.1% (active) in experiment [7], 84.9% in experiment [8], 91.3% in experiment [9] and 78.8% in experiment [10].

As to `COc1cc(C2=C(c3cn(C)c4ccccc34)COC2=O)cc(OC)c1OC`, the growth in [1] is 19.9%; in experiment [2], 6.17% (active); in experiment [3], 44.5%; in experiment [4], 22.5%; in [5], -21% (active); in experiment [6], 25.8%. Moreover, the growth is -5.22% (active) in experiment [7], -19.7% (active) in experiment [8], 67.4% in [9] and -13.9% (active) in [10].

As for `COc1cc(/C(C)=C(\c2ccc(Cl)cc2)c2ccc(OCCN(C)C)cc2)ccc1F`, the growth in [1] was 67.9%; in [2], 8.38% (active); in [3], -7.62% (active); in [4], 50.8%; in [5], 60.5%; in experiment [6], 70.8%. In addition, the growth in experiment [7] is 89.7%; in [8] it was 71.7%; in experiment [9], -4.66% (active); in experiment [10], 31.5%.

Regarding `CC(C)N1C(=O)/C(=C2\SC(=S)N(C(C)C)C2=O)SC1=S`, the growth was 93.6% in [1]; 93% in experiment [2]; 82.6% in experiment [3]; 81% in experiment [4]; 104% in experiment [5]; 94.5% in experiment [6]. The growth in experiment [7] was 101%; in experiment [8], 85.1%; in experiment [9], 95.8%; in experiment [10], 95%.

Turning to `N#CC(C#N)=Cc1cc2ccccc2nc1Oc1ccc(C(F)(F)F)cc1`, the growth was 99.1% in [1]; 64.5% in [2]; 98.8% in experiment [3]; 84.5% in experiment [4]; 92.3% in [5]; 84.4% in experiment [6]. The growth was 92.2% in experiment [7], 96.9% in [8], 106% in experiment [9] and 92.8% in experiment [10].

Turning to `Brc1ccc(Nc2csc(-c3ccccn3)n2)cc1`, the growth in experiment [1] was 94.6%; in experiment [2], 84.5%; in experiment [3] it was 99.4%; in experiment [4], 81.9%; in [5], 106%; in experiment [6], 90.9%. The growth in experiment [7] was 88.8%; in experiment [8], 95%; in experiment [9], 111%; in experiment [10], 93.3%.
